In all, about 1,100 compounds went through this assay and about 65 (6%) were called active. No rule for the calls is given here. Only a sample is shown. Measured potencies and affinities stand elsewhere.
Each compound was assayed against Calpain-2 catalytic subunit (Sus scrofa) (UniProt P43367) (assay: pig calpain II inhibitor potency, dose response, biochemical, fluorogenic peptide substrate (AID 1420)). Settings: purified calpain II, 30 min; series mostly up to 50 µM.
Sequence of Calpain-2 catalytic subunit (Sus scrofa) (P43367 whole entry, looked up): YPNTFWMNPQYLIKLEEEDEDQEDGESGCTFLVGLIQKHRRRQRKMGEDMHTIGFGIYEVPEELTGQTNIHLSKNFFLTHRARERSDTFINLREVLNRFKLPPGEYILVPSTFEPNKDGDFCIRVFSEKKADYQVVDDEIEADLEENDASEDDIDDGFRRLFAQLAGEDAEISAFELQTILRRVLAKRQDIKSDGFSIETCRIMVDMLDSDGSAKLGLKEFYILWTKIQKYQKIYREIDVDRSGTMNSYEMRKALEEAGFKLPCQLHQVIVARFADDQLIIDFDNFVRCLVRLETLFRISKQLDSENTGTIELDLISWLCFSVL

outcome, inactive:
O=C(NNC(=O)c1cc(OCC(F)(F)F)ccc1OCC(F)(F)F)c1cccc(C(F)(F)F)c1
CN(C)c1cccc(C(=O)OCC(=O)Nc2ccccc2Cl)c1
CCOC(=O)C(C)Oc1ccc(OCc2ccccc2)cc1 (stereo not drawn)
